Data from PubChem BioAssay AID1159580 (chemical genetic matrix, 2015).
Among all 5,500 compounds or so, about 2,000 (36%) were called active. Inconclusive results (about 18%) are left out. No stated cut-off is given here; in the data, active means normalized growth mostly below about 0.91 (no sharp cut-off); inconclusive means no clear call, values can overlap the other calls; inactive means mostly above about 0.92. Some of the results follow.

Assay: chemical genetic growth profiling, strain panel (AID 1159580);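 further: tested at 20 µM; growth read once vehicle control cultures reached saturation at 30 °C; 1 = growth at the plate median or of vehicle wells; lower values mean less growth of the strain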
Settings: growth OD

Measured: normalized growth

CCCc1nc2c(C)cc(-c3nc4ccccc4n3C)cc2n1Cc1ccc(-c2ccccc2C(=O)O)cc1
inactive: S. cerevisiae deletion strains, locus YJR043C, strain POL32, hits give low values 0.991 | S. cerevisiae deletion strains, locus YJR066W, strain TOR1, hits give low values 0.952 | S. cerevisiae deletion strains, locus YKL068W, hits give low values 1.01 | S. cerevisiae deletion strains, locus YKL160W, strain elf1, hits give low values 1.03 | S. cerevisiae deletion strains, locus YKL190W, strain CNB1, hits give low values 1 | S. cerevisiae deletion strains, locus YKR001C, strain vps1, hits give low values 1.02 | S. cerevisiae deletion strains, locus YKR026C, strain gcn3, hits give low values 1.02 | S. cerevisiae deletion strains, locus YKR091W, strain srl3, hits give low values 1.01 | S. cerevisiae deletion strains, locus YLL001W, strain dnm1, hits give low values 1.01 | S. cerevisiae deletion strains, locus YLL026W, hits give low values 1 | S. cerevisiae deletion strains, locus YLL041C, strain sdh2, hits give low values 1.01 | S. cerevisiae deletion strains, locus YLR027C, strain aat2, hits give low values 1 | S. cerevisiae deletion strains, locus YLR039C, strain RIC1, hits give low values 0.975 | S. cerevisiae deletion strains, locus YLR058C, strain SHM2, hits give low values 1 | S. cerevisiae deletion strains, locus YLR102C, strain apc9, hits give low values 1 | S. cerevisiae deletion strains, locus YLR113W, strain HOG1, hits give low values 1 | S. cerevisiae deletion strains, locus YLR221C, strain rsa3, hits give low values 0.994 | S. cerevisiae deletion strains, locus YLR258W, strain gsy2, hits give low values 1.01 | S. cerevisiae deletion strains, locus YLR262C, strain YPT6 (second series), hits give low values 0.975 | S. cerevisiae deletion strains, locus YLR262C, strain YPT6, hits give low values 0.998 | S. cerevisiae deletion strains, locus YLR268W, strain sec22, hits give low values 1 | S. cerevisiae deletion strains, locus YLR320W, strain mms22, hits give low values 0.983 | S. cerevisiae deletion strains, locus YLR330W, strain CHS5, hits give low values 1 | S. cerevisiae deletion strains, locus YLR342W, strain FKS1 (second series), hits give low values 1 | S. cerevisiae deletion strains, locus YLR342W, strain FKS1, hits give low values 1 | S. cerevisiae deletion strains, locus YLR357W, strain rsc2, hits give low values 1.03 | S. cerevisiae deletion strains, locus YLR370C, strain arc18, hits give low values 1.01 | S. cerevisiae deletion strains, locus YLR371W, strain rom2, hits give low values 1 | S. cerevisiae deletion strains, locus YLR384C, strain iki3, hits give low values 1.03 | S. cerevisiae deletion strains, locus YLR418C, strain cdc73, hits give low values 1 | S. cerevisiae deletion strains, locus YML016C, strain PPZ1, hits give low values 0.997 | S. cerevisiae deletion strains, locus YML032C, strain rad52, hits give low values 1 | S. cerevisiae deletion strains, locus YML120C, strain ndi1, hits give low values 1 | S. cerevisiae deletion strains, locus YML124C, strain tub3, hits give low values 0.998 | S. cerevisiae deletion strains, locus YMR058W, strain fet3, hits give low values 1.01 | S. cerevisiae deletion strains, locus YMR078C, strain ctf18, hits give low values 1.02 | S. cerevisiae deletion strains, locus YMR125W, strain sto1, hits give low values 0.99 | S. cerevisiae deletion strains, locus YMR129W, hits give low values 1.01 | S. cerevisiae deletion strains, locus YMR205C, strain PFK2, hits give low values 1 | S. cerevisiae deletion strains, locus YMR223W, strain ubp8, hits give low values 1.03 | S. cerevisiae deletion strains, locus YMR231W, strain pep5, hits give low values 1.02 | S. cerevisiae deletion strains, locus YMR263W, strain SAP30, hits give low values 0.994 | S. cerevisiae deletion strains, locus YMR307W, strain GAS1, hits give low values 0.995 | S. cerevisiae deletion strains, locus YNL067W, strain RPL9B, hits give low values 0.992 | S. cerevisiae deletion strains, locus YNL071W, strain lat1, hits give low values 1.01 | S. cerevisiae deletion strains, locus YNL128W, strain TEP1, hits give low values 1.01 | S. cerevisiae deletion strains, locus YNL183C, strain NPR1, hits give low values 0.969 | S. cerevisiae deletion strains, locus YNL209W, strain ssb2, hits give low values 1 | S. cerevisiae deletion strains, locus YNL233W, strain BNI4, hits give low values 0.985 | S. cerevisiae deletion strains, locus YNL248C, strain rpa49, hits give low values 1.02 | S. cerevisiae deletion strains, locus YNL250W, strain rad50, hits give low values 1.03 | S. cerevisiae deletion strains, locus YNL271C, strain bni1, hits give low values 1.02 | S. cerevisiae deletion strains, locus YNL298W, strain CLA4, hits give low values 1.02 | S. cerevisiae deletion strains, locus YNL307C, strain MCK1, hits give low values 1.01 | S. cerevisiae deletion strains, locus YNL322C, strain KRE1 (second series), hits give low values 0.976 | S. cerevisiae deletion strains, locus YNR049C, strain mso1, hits give low values 1.02 | S. cerevisiae deletion strains, locus YNR052C, strain pop2, hits give low values 1.01 | S. cerevisiae deletion strains, locus YOL006C, strain TOP1, hits give low values 0.995 | S. cerevisiae deletion strains, locus YOL012C, strain htz1 0.863 | S. cerevisiae deletion strains, locus YOL147C, strain pex11, hits give low values 1.01 | S. cerevisiae deletion strains, locus YOR001W, strain rrp6, hits give low values 0.99 | S. cerevisiae deletion strains, locus YOR061W, strain CKA2, hits give low values 0.996 | S. cerevisiae deletion strains, locus YOR069W, strain VPS5, hits give low values 1.01 | S. cerevisiae deletion strains, locus YOR070C, strain gyp1, hits give low values 1.01 | S. cerevisiae deletion strains, locus YOR080W, strain dia2, hits give low values 1.01 | S. cerevisiae deletion strains, locus YOR083W, strain WHI5, hits give low values 1.01 | S. cerevisiae deletion strains, locus YOR106W, strain vam3, hits give low values 1.03 | S. cerevisiae deletion strains, locus YOR136W, strain idh2, hits give low values 1.01 | S. cerevisiae deletion strains, locus YOR144C, strain elg1, hits give low values 1.01 | S. cerevisiae deletion strains, locus YOR184W, strain ser1, hits give low values 0.999 | S. cerevisiae deletion strains, locus YOR231W, strain MKK1, hits give low values 0.998 | S. cerevisiae deletion strains, locus YOR265W, strain rbl2, hits give low values 1.01 | S. cerevisiae deletion strains, locus YOR270C, strain vph1, hits give low values 0.954 | S. cerevisiae deletion strains, locus YOR290C, strain snf2, hits give low values 1.01 | S. cerevisiae deletion strains, locus YOR316C, strain cot1, hits give low values 0.999 | S. cerevisiae deletion strains, locus YPL051W, strain arl3, hits give low values 1.01 | S. cerevisiae deletion strains, locus YPL055C, strain LGE1, hits give low values 0.974 | S. cerevisiae deletion strains, locus YPL078C, strain atp4, hits give low values 1.01 | S. cerevisiae deletion strains, locus YPL106C, strain sse1, hits give low values 0.996 | S. cerevisiae deletion strains, locus YPL240C, strain hsp82, hits give low values 1.01 | S. cerevisiae deletion strains, locus YPL256C, strain CLN2, hits give low values 0.969 | S. cerevisiae deletion strains, locus YPR119W, strain clb2, hits give low values 1 | S. cerevisiae deletion strains, locus YPR141C, strain kar3, hits give low values 1.01 | S. cerevisiae deletion strains, locus YPR163C, strain tif3, hits give low values 0.997 | S. cerevisiae deletion strains, locus YPR167C, strain met16, hits give low values 1.01 | S. cerevisiae deletion strains, strain wtn01, hits give low values 1.05 | S. cerevisiae strains, strain wild type, hits give low values 1
active: S. cerevisiae deletion strains, locus YKL085W, strain MDH1 (second series), hits give low values 1.08 [resistant] | S. cerevisiae deletion strains, locus YKL085W, strain MDH1, hits give low values 1.08 [resistant]
